# From PubChem BioAssay
# Calls of active or inactive are those of the source.
# Key:
# [1] = tested on: Plasmodium falciparum Sir2 (PF13_0152, Sir2A); experiment: pfSir2 binders on small-molecule microarrays, primary screen, biochemical, small-molecule microarray, 635 nm fluorescence (AID 1098); conditions: small-molecule microarray binding, fluorescence 635 nm; higher = more signal;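 also: score merges spot fluorescence intensity with its signal-to-noise ratio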
# [2] = small-molecule microarray binders of probe aDKK1, primary screen, biochemical, biotinylated probe, 635/667 nm fluorescence (AID 1099); conditions: higher = more signal;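 also: score merges 667nm spot fluorescence with signal to noise across triplicate slides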
# [3] = small-molecule microarray binders of probe aCHRDL2, primary screen, biochemical, biotinylated probe, 635/667 nm fluorescence (AID 1100); conditions: higher = more signal
# [4] = splicing luciferase reporter signal modulators, primary screen, spliceosome inhibition project, cell-based, HEK293, splice +/- reporter (AID 1101); conditions: luminescence, 24 h, higher = more signal, called active from +8 up or from −8 down;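 also: HEK293 cells carrying a splicing-competent luciferase reporter gene; test concentration not given here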
# [5] = target: Fibroblast growth factor 10 (Homo sapiens) (UniProt O15520); experiment: FGF10 binders on small-molecule microarrays, primary screen, biochemical, small-molecule microarray, 635 nm fluorescence (AID 1102); conditions: FGF10 binding, fluorescence 635 nm, higher = more signal
# Chain of Fibroblast growth factor 10 (Homo sapiens) (O15520 whole entry, looked up): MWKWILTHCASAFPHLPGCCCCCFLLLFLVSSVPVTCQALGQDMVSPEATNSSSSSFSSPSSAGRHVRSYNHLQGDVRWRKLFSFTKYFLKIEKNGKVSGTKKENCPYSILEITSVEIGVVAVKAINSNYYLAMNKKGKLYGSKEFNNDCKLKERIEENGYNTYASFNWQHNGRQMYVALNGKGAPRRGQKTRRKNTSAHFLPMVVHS
# [6] = tested on: glycogen synthase kinase-3 (GSK3A per assay name; protocol says GSK3B); experiment: GSK3 binders on small-molecule microarrays, primary screen, biochemical, small-molecule microarray, 635 nm fluorescence, GSK3A (AID 1103); conditions: small-molecule microarray binding, fluorescence 635 nm; higher = more signal; also: the record names both GSK3A and GSK3B
# [7] = target: Epidermal growth factor receptor (Homo sapiens) (UniProt P00533); experiment: EGFR binders on small-molecule microarrays, primary screen, biochemical, small-molecule microarray, 635 nm fluorescence (AID 1104); conditions: EGFR binding, higher = more signal;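 also: score merges 667 nm emission intensity with spot signal to noise over triplicate slides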
# Chain of Epidermal growth factor receptor (Homo sapiens) (P00533 whole entry, looked up): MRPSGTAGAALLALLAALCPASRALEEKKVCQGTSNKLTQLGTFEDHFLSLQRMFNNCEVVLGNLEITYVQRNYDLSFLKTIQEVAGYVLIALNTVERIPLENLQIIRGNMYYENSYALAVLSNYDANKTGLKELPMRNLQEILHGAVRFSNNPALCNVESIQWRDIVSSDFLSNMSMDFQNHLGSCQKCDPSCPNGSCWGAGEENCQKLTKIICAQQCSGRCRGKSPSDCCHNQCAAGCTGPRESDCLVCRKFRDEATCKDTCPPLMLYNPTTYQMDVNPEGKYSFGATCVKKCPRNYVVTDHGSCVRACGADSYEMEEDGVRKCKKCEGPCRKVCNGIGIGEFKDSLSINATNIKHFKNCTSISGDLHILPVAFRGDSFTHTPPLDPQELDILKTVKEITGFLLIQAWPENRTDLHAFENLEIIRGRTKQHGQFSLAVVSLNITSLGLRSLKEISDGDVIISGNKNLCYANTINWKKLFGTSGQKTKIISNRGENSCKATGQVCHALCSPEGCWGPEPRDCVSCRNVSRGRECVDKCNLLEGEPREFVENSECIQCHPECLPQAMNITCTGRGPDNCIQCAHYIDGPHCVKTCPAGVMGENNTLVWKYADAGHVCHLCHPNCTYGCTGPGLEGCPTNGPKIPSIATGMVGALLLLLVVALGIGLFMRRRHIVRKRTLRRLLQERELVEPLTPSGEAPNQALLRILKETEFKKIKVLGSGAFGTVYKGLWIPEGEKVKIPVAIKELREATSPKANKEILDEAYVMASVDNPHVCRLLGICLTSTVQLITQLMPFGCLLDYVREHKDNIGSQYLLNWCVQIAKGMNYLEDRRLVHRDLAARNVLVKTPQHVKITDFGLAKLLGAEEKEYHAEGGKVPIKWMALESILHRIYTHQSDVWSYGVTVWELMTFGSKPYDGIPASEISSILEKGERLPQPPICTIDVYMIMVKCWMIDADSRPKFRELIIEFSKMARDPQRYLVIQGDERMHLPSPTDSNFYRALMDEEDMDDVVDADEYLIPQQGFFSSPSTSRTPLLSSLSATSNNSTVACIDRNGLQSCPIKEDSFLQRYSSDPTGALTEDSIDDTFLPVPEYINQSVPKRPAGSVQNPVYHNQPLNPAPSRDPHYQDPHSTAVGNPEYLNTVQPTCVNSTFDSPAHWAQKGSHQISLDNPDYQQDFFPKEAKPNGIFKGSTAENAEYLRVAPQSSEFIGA
# [8] = target: Follistatin-related protein 3 (Homo sapiens) (UniProt O95633); experiment: FSTL3 binders on small-molecule microarrays, primary screen, biochemical, small-molecule microarray, 635 nm fluorescence (AID 1105); conditions: FSTL3 binding, higher = more signal;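 also: score merges emission near 667 nm and signal to noise per printed spot across three slides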
# Chain of Follistatin-related protein 3 (Homo sapiens) (O95633 whole entry, looked up): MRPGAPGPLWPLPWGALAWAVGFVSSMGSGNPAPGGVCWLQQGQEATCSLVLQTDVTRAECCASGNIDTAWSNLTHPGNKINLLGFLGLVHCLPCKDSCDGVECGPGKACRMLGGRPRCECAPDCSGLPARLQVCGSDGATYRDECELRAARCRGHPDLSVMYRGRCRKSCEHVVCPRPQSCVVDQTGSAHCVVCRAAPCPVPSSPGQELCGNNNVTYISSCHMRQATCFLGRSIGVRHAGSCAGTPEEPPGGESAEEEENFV
# [9] = target: Dickkopf-related protein 1 (Homo sapiens) (UniProt O94907); experiment: DKK1 binders on small-molecule microarrays, primary screen, biochemical, small-molecule microarray, 635 nm fluorescence scan (AID 1106); conditions: DKK1 binding, higher = more signal;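 also: score merges emission near 667 nm with signal to noise over three replicate slides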
# Chain of Dickkopf-related protein 1 (Homo sapiens) (O94907 whole entry, looked up): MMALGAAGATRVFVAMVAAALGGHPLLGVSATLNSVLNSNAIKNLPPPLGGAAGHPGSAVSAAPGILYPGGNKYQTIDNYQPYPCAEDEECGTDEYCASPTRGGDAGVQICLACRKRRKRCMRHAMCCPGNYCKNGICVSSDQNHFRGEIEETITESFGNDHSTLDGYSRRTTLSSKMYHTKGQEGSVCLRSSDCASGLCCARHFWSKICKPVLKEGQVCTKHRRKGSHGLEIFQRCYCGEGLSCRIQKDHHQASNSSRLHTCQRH
# [10] = tested on: Inhibin beta A chain (activin A); experiment: INHBA (activin A) binders on microarrays, primary screen, biochemical, small-molecule microarray, 635 nm fluorescence scan (AID 1107); conditions: small-molecule microarray binding, higher = more signal;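 also: mouse activin A protein probed at 4.33 µg/mL on printed slides; score merges bound-protein fluorescence near 667 nm with spot signal-to-noise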
# [11] = tested on: Human papillomavirus type 1a protein E7 (residues 44-93); experiment: HPV1a E7 fragment binders on microarrays, primary screen, biochemical, small-molecule microarray, residues 44-93, 635 nm fluorescence (AID 1108); conditions: small-molecule microarray binding, fluorescence 635 nm; higher = more signal;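 also: E7 fragment applied at 1 µg/mL in TBST for 1 h at 4 C; score combines spot fluorescence with its signal to noise ratio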
# [12] = modulators of HCV replicon luciferase signal, primary screen, HCV replication inhibitor project, Huh7 cells, luciferase reporter (AID 1109); conditions: 48 h, higher = more signal;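 also: huh7 hepatoma cells harbouring a luciferase neomycin HCV replicon reporter; luciferase luminescence as measure of HCV replicon replication; test concentration not given here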
# [13] = target: Left-right determination factor 2 (Homo sapiens) (UniProt O00292); experiment: LEFTY2 binders on small-molecule microarrays, primary screen, biochemical, small-molecule microarray, 635 nm fluorescence scan (AID 1110); conditions: LEFTY2 binding, higher = more signal
# Chain of Left-right determination factor 2 (Homo sapiens) (O00292 whole entry, looked up): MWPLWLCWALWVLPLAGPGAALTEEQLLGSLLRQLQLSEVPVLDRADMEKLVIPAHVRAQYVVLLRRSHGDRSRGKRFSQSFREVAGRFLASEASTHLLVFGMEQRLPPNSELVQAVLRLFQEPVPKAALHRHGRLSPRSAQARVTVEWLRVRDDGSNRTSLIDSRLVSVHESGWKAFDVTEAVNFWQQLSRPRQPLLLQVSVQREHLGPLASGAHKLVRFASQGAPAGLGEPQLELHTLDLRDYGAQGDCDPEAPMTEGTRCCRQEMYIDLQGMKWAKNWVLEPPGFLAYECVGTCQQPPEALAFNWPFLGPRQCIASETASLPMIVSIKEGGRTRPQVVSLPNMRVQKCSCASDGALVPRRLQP
# [14] = target: Calmodulin-1 (Homo sapiens) (UniProt P0DP23); experiment: CALM1 binders on microarrays, EGTA buffer, profiling panel, biochemical, small-molecule microarray, Cy5-labelled CALM1 (AID 1111); conditions: Cy5-CALM1 binding fluorescence, higher = more signal;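 also: labelled calmodulin applied in Tris saline Tween buffer holding calcium plus EGTA and DTT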
# [15] = target: Calmodulin-1 (Homo sapiens) (UniProt P0DP23); experiment: calcium-bound CALM1 binders on microarrays, profiling panel, artefact control for SMM control-protein annotation, biochemical, small-molecule microarray, Cy5-labelled CALM1, plus calcium (AID 1112); conditions: Cy5-CALM1 binding fluorescence, higher = more signal;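 also: score merges spot fluorescence with signal to noise from triplicate slides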
# [16] = small-molecule microarray binders of probe aWnt5a, primary screen, biochemical, biotinylated probe, 635/667 nm fluorescence (AID 1113); conditions: higher = more signal;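 also: score merges 667 nm fluorescence intensity with signal-to-noise per printed feature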
# [17] = small-molecule microarray binders of probe aShh, primary screen, biochemical, biotinylated probe, 635/667 nm fluorescence (AID 1114); conditions: higher = more signal;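 also: probe is biotin-labelled aShh protein from a stem cell growth factor screen; measures binding of labelled protein to compounds printed on the slide; score merges feature fluorescence at 667 nm with signal-to-noise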
# [18] = small-molecule microarray binders of probe aNog, primary screen, biochemical, biotinylated probe, 635/667 nm fluorescence (AID 1115); conditions: higher = more signal;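 also: probe is biotinylated aNog protein used at 0.15 µg/mL for 1 h at 4 C; z-score combines 667 nm fluorescence of each spot with its signal to noise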
# [19] = target: Torsin-1A-interacting protein 1 (Homo sapiens) (UniProt Q5JTV8); experiment: LAP1 binders from COS7 cell lysate, primary screen, small-molecule microarray, 635/667 nm fluorescence (AID 1116); conditions: COS7-hLAP1 lysate binding, 635 nm fluorescence, higher = more signal
# Chain of Torsin-1A-interacting protein 1 (Homo sapiens) (Q5JTV8 whole entry, looked up): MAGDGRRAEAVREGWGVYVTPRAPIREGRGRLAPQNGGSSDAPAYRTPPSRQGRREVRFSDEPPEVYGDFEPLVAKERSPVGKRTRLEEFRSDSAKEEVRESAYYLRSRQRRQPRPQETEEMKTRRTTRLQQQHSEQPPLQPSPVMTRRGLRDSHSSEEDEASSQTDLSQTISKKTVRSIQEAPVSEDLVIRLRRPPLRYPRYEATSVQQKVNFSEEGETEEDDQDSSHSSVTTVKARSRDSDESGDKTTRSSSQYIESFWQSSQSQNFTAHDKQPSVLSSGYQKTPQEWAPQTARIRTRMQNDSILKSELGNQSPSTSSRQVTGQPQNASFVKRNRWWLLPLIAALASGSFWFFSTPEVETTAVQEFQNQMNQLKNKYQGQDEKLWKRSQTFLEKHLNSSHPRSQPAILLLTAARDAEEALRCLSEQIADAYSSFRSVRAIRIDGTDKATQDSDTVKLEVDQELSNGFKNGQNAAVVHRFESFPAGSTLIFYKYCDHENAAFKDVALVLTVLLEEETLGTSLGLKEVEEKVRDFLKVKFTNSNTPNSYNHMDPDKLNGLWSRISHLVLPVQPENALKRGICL
# [20] = target: Alpha-bungarotoxin (Bungarus multicinctus) (UniProt P60615); experiment: alpha-bungarotoxin binders on microarray, profiling panel, artefact control for SMM control protein annotation, biochemical, small-molecule microarray, Alexa647 label, 635/667 nm fluorescence (AID 1117); conditions: alpha-BTX-A647 binding fluorescence, higher = more signal
# Chain of Alpha-bungarotoxin (Bungarus multicinctus) (P60615 whole entry, looked up): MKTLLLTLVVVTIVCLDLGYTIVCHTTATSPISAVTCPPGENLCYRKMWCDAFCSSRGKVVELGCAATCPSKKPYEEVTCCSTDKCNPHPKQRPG
SMILES,composite z-score [1],composite z-score [2],composite z-score [3],z-score [4],composite z-score [5],composite z-score [6],composite z-score [7],composite z-score [8],composite z-score [9],composite z-score [10],composite z-score [11],z-score [12],composite z-score [13],composite z-score [14],composite z-score [15],composite z-score [16],composite z-score [17],composite z-score [18],composite z-score [19],composite z-score [20]
CC(C)NC(=O)[C@@H]1c2ccccc2C(=O)N(Cc2ccccc2)[C@H]1c1ccc(CO)cc1,1.62,0.652,1.11,0.00875 (inactive),0.462,0.263,-1.41,-0.942,-1.05,-0.212,-1.8,-0.777,-1.06,-0.472,0.477,0.115,-0.214,-0.647,1.57,0.181
CN1C(=O)C2C=CC(C(O)c3ccccn3)N(Nc3ccccc3)C2C1=O (stereo not given),0.427,0.257,0.276,0.782 (inactive),0.3,0.422,0.389,0.157,-0.0961,1.05,0.409,0.0435,0.129,-0.163,-0.408,-0.0647,0.318,0.266,0.353,0.476
COCCCNC(=O)[C@@]1(CCC(=O)OC(C)(C)C)N=C(c2ccc(OCCCO)cc2)O[C@H]1c1ccccc1CN=[N+]=[N-],1.62,0.965,1.08,-0.228 (inactive),1.56,1.13,0.123,0.932,0.119,0.471,1.49,0.43,-0.139,1.39,0.854,0.112,0.0898,1.36,2.28,2.19
COCCOC(=O)N1C(=O)[C@@]2(c3ccccc31)[C@H](C(=O)NC[C@H](O)c1ccccc1)[C@H]1C(=O)O[C@H](c3ccccc3)[C@H](c3ccccc3)N1[C@@H]2c1ccc(OCCO)cc1,1.38,0.0185,-0.131,-1.81 (inactive),1.08,1.27,1.13,1.51,1.01,0.955,1.11,-1.33,0.965,0.932,-0.373,-0.0263,0.0723,-0.466,1.13,0.247
COCCOC(=O)N1C(=O)[C@@]2(c3cc(C#Cc4ccc(OC)cc4)ccc31)[C@H](C(=O)N1CCN(c3ncccn3)CC1)[C@H]1C(=O)O[C@H](c3ccccc3)[C@H](c3ccccc3)N1[C@@H]2c1ccc(O)cc1,-0.12,-0.138,0.0953,-0.772 (inactive),-0.0132,-0.0617,-0.026,0.246,0.37,-0.0611,0.519,-1.39,0.0473,0.958,0.217,-0.207,-0.138,-0.366,0.135,0.107
COc1ccccc1CN1C(=O)c2ccccc2[C@@H](C(=O)NCCN2CCOCC2)[C@@H]1c1ccc(CO)cc1,1.5,-0.0936,0.658,-0.468 (inactive),-0.264,0.342,-0.502,-0.334,-0.0485,0.52,0.623,-1.64,-0.725,-0.652,0.0041,-0.185,0.123,-0.232,1.01,-0.737
CC(C)c1ccc(NN2C(C(O)c3ccc(N(C)C)cc3)C=CC3C(=O)N(c4ccccc4)C(=O)C32)cc1 (stereo not given),1.24,0.64,0.947,-0.132 (inactive),0.782,0.267,0.0151,1.25,0.469,0.898,1.42,1.61,0.0148,1.44,0.176,0.0317,0.13,0.842,0.488,1.73
COCCOC(=O)N1C(=O)[C@@]2(c3cc(C#CC4=CCCCC4)ccc31)[C@H](C(=O)NC[C@H](O)c1ccccc1)[C@H]1C(=O)O[C@H](c3ccccc3)[C@H](c3ccccc3)N1[C@@H]2c1ccc(O)cc1,1.14,0.298,0.124,-1.06 (inactive),1.22,1.3,0.663,1.41,1.06,1.01,1.38,-1.84,0.693,1.1,0.274,-0.163,-0.0055,0.996,0.949,1.13
COc1ccc(NN2C(C(O)c3ccc(OC)c(OCc4ccccc4)c3)C=CC3C(=O)N(C4CCCCC4)C(=O)C32)cc1 (stereo not given),0.897,0.686,0.627,-0.306 (inactive),0.622,0.995,0.216,1,-0.228,1.13,1.4,-1.21,-0.167,1.15,0.63,0.135,0.213,0.751,0.637,1.82
C#CCN(C(/C=C/c1ccccc1)CO)C(C(=O)O)c1ccccc1 (stereo not given),-0.211,-0.285,-0.447,-1.89 (inactive),0.0698,-0.953,-0.0139,-0.435,0.122,-0.99,-0.943,-0.206,0.111,-0.238,-0.707,-0.0981,-0.2,-0.242,-0.58,0.127
[N-]=[N+]=NCc1ccccc1[C@@H]1OC(c2ccc(OCCCO)cc2)=N[C@]1(Cc1ccccc1)C(=O)N1CCCCC1,1.36,0.792,0.63,-0.276 (inactive),1.32,1.18,-0.167,0.584,0.118,0.407,1.39,-2.79,0.232,1.4,0.955,0.0136,0.369,0.733,1.27,1.14
O=C1O[C@@H](c2ccccc2)[C@@H](c2ccccc2)N2[C@@H](c3ccc(OCCO)cc3)[C@]3(C(=O)Nc4ccccc43)[C@@H](C(=O)Nc3nc4ccccc4s3)[C@H]12,1.66,0.738,0.478,-0.876 (inactive),1.31,1.07,0.528,1.15,0.651,0.411,1.44,-2.66,1.05,1.67,0.241,0.105,0.171,1.27,1.5,1.78
O=C(CS)NCCCCCCNC(=O)[C@H]1C[C@H]2C(=O)N3CCC[C@H]3C(=O)N2[C@H]1c1cccc(OCCO)c1,1.86,-0.037,-0.109,0.5 (inactive),1.08,1.34,0.543,0.575,0.904,0.683,1.36,-0.36,0.36,0.803,0.0685,-0.0236,0.251,-0.353,0.557,0.383
CCOC(=O)C1=CCC(C(C)(C)C)N(S(=O)(=O)c2ccc(C)cc2)C1 (stereo not given),0.939,0.368,0.108,-0.0514 (inactive),1.48,0.347,1.15,1.43,1.44,0.136,1.46,-2.59,1.37,0.898,0.197,0.0561,-0.532,0.562,0.944,1.5
CO[C@H]1O[C@H](CO)[C@@H](OC(=O)Nc2ccc(Oc3ccccc3)cc2)[C@H](OC(=O)Nc2ccccc2)[C@H]1OC(=O)Nc1ccccc1,1.5,0.636,0.766,0.511 (inactive),1.35,1.33,0.24,1.2,0.113,0.185,0.838,-2.88,0.62,1.26,-0.278,0.143,-0.0789,0.149,1.2,1.8
CCOc1cc(C(O)C2C=CC3C(=O)N(c4ccccc4)C(=O)C3N2Nc2ccc([N+](=O)[O-])cc2)ccc1O (stereo not given),1.33,-0.0703,-0.129,-0.214 (inactive),0.575,0.757,0.317,0.429,0.0577,0.199,0.532,-0.31,0.173,-0.085,-0.255,-0.0165,-0.0849,-0.489,0.0762,0.0502
